Where “and” joins values, the source holds several entries; their conditions need not be identical. Equal values may be shown once. The campaign covered roughly 5,500 compounds. About 2,000 (36%) were called active. Not shown: some 18% with an inconclusive outcome. No stated cut-off is given here; in the data, active means normalized growth mostly below about 0.91 (no sharp cut-off); inconclusive means no clear call, values can overlap the other calls; inactive means mostly above about 0.92. Some of the results follow.
Test: chemical genetic growth profiling, strain panel (AID 1159580);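 further: tested at 20 µM; growth read once vehicle control cultures reached saturation at 30 °C; 1 = growth at the plate median or of vehicle wells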
Settings: S. cerevisiae deletion strains, growth OD

Measured: normalized growth

CN[C@@H]1[C@H](O)[C@H](NC)[C@H]2O[C@@]3(O)C(=O)C[C@@H](C)O[C@H]3O[C@@H]2[C@H]1O
inactive: locus YAL013W, strain DEP1, stronger effect = lower value 1.01 | locus YAL021C, strain ccr4, stronger effect = lower value 0.982 | locus YAL026C, strain drs2, stronger effect = lower value 1 | locus YAL030W, strain snc1, stronger effect = lower value 1 | locus YBL061C, strain skt5, stronger effect = lower value 1.01 | locus YBR009C, strain hhf1, stronger effect = lower value 0.976 | locus YBR021W, strain FUR4, stronger effect = lower value 0.997 | locus YBR023C, strain chs3, stronger effect = lower value 1 | locus YBR171W, strain sec66, stronger effect = lower value 1.01 | locus YBR229C, strain ROT2, stronger effect = lower value 1.01 | locus YBR231C, strain swc5, stronger effect = lower value 1.01 | locus YBR279W, strain paf1, stronger effect = lower value 0.988 | locus YCL011C, strain gbp2, stronger effect = lower value 0.991 | locus YCL016C, strain dcc1, stronger effect = lower value 0.984 | locus YCL029C, strain bik1, stronger effect = lower value 1.03 | locus YCL061C, strain MRC1, stronger effect = lower value 1.02 | locus YCL069W, strain vba3, stronger effect = lower value 1 | locus YCR088W, strain abp1, stronger effect = lower value 1 | locus YDL005C, strain med2, stronger effect = lower value 1 | locus YDL035C, strain GPR1, stronger effect = lower value 1.02 | locus YDL040C, strain nat1, stronger effect = lower value 1.01 | locus YDL074C, strain BRE1, stronger effect = lower value 1.02 | locus YDL101C, strain DUN1, stronger effect = lower value 1.02 | locus YDL134C, strain PPH21, stronger effect = lower value 1.01 | locus YDL185W, strain tfp1, stronger effect = lower value 1.02 | locus YDL192W, strain arf1, stronger effect = lower value 1.02 | locus YDR001C, strain nth1, stronger effect = lower value 0.997 | locus YDR069C, strain doa4, stronger effect = lower value 1.02 | locus YDR101C, strain arx1, stronger effect = lower value 1.02 | locus YDR137W, strain rgp1, stronger effect = lower value 0.989 | locus YDR150W, strain NUM1, stronger effect = lower value 1.01 | locus YDR159W, strain sac3, stronger effect = lower value 0.969 | locus YDR162C, strain NBP2, stronger effect = lower value 1.03 | locus YDR195W, strain ref2 0.99 | locus YDR297W, strain sur2, stronger effect = lower value 1 | locus YDR318W, strain mcm21, stronger effect = lower value 1.03 | locus YDR334W, strain swr1, stronger effect = lower value 1 | locus YDR335W, strain msn5, stronger effect = lower value 1 | locus YDR388W, stronger effect = lower value 1.02 | locus YDR392W, strain spt3, stronger effect = lower value 0.956 | locus YDR502C, strain sam2, stronger effect = lower value 1.02 | locus YEL003W, strain gim4, stronger effect = lower value 1 | locus YEL037C, strain rad23, stronger effect = lower value 0.998 | locus YEL061C, strain CIN8 (second series), stronger effect = lower value 0.991 | locus YEL061C, strain CIN8, stronger effect = lower value 1.01 | locus YER015W, strain faa2, stronger effect = lower value 1 | locus YER016W, strain bim1, stronger effect = lower value 0.974 | locus YER110C, stronger effect = lower value 1.03 | locus YER111C, strain swi4, stronger effect = lower value 1.01 | locus YER155C, strain BEM2 (second series), stronger effect = lower value 1.04 | locus YER155C, strain BEM2, stronger effect = lower value 1.01 | locus YER167W, strain BCK2, stronger effect = lower value 1.02 | locus YFR010W, strain ubp6, stronger effect = lower value 1.02 | locus YGL078C, strain dbp3, stronger effect = lower value 1.02 | locus YGL086W, strain mad1, stronger effect = lower value 1.02 | locus YGL167C, strain pmr1, stronger effect = lower value 1.02 | locus YGL173C, strain kem1, stronger effect = lower value 1.03 | locus YGL227W, strain vid30, stronger effect = lower value 1.01 | locus YGL240W, strain doc1, stronger effect = lower value 1.03 | locus YGL248W, strain PDE1, stronger effect = lower value 1.02 | locus YGL253W, strain hxk2, stronger effect = lower value 0.973 | locus YGR078C, strain PAC10, stronger effect = lower value 1.02 | locus YGR135W, strain pre9, stronger effect = lower value 1.02 | locus YGR229C, strain SMI1, stronger effect = lower value 1.02 | locus YGR252W, strain gcn5, stronger effect = lower value 1.01 | locus YHR013C, strain ard1, stronger effect = lower value 0.993 | locus YHR027C, strain rpn1, stronger effect = lower value 0.993 | locus YHR030C, strain SLT2, stronger effect = lower value 1.02 and 0.968 | locus YHR079C, strain IRE1 (second series), stronger effect = lower value 1.03 | locus YHR079C, strain IRE1, stronger effect = lower value 0.953 | locus YHR094C, strain hxt1, stronger effect = lower value 1.02 | locus YHR129C, strain ARP1, stronger effect = lower value 1.01 | locus YHR142W, strain chs7, stronger effect = lower value 0.995 | locus YHR200W, strain rpn10, stronger effect = lower value 1 | locus YIL066C, strain RNR3, stronger effect = lower value 1.01 | locus YIL073C, strain SPO22, stronger effect = lower value 1.04 | locus YIL125W, strain kgd1, stronger effect = lower value 1.01 | locus YIR030C, strain dcg1, stronger effect = lower value 1.02 | locus YJL092W, strain hpr5, stronger effect = lower value 1.01 | locus YJL095W, strain BCK1 (second series), stronger effect = lower value 1.01 | locus YJL095W, strain BCK1, stronger effect = lower value 1.02 and 0.984 | locus YJL115W, strain asf1, stronger effect = lower value 0.998 | locus YJL129C, strain trk1, stronger effect = lower value 1.01 | locus YJL134W, strain LCB3, stronger effect = lower value 1.01 | locus YJL154C, strain vps35, stronger effect = lower value 0.991 | locus YJL164C, strain tpk1, stronger effect = lower value 0.987 | locus YJL166W, strain qcr8, stronger effect = lower value 1.02 | locus YJL168C, strain set2, stronger effect = lower value 1.02 | locus YJL187C, strain SWE1 (second series), stronger effect = lower value 1.02 | locus YJR043C, strain POL32, stronger effect = lower value 1.01 | locus YJR066W, strain TOR1, stronger effect = lower value 0.977
